The record followed here is PubChem BioAssay (NCI).

Where “and” joins values, the source holds several entries; their conditions need not be identical. Identical values can stand only once. Compounds without any hit were thinned out: in the full panel of roughly 83,000, 20% have a hit.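 Negative percent growth values reflect cell death: -40 means 40% of the cells present at the start died, and -100 means all died.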 A number with no mark means an inactive call. Calls of active or inactive are those of the source.

The first assay relates to UO-31 renal. Description: NCI-60 one-dose screen, 48 h (100 = growth as untreated, 0 = no growth, -100 = all killed). The settings on record: 10 µM. As for the experimental part:
Growth inhibition of the UO-31 human tumor cell line is measured as a screen for anti-cancer activity. Cells are grown in 96 well plates and exposed to the test compound for 48 hours. Compounds are tested at a single concentration, which is 10^-5 M for most compounds. The reported endpoint is percent growth (GI% or GIPRCNT), where numbers from 0 - 100% represent growth inhibition, and numbers from -100% - 0 represent cell death. For example, a value of 40 represents 60% growth inhibition. A value of 0 means no net growth occurred over the course of the experiment. A value of -40 indicates 40% of cells at the beginning of the experiment died by the end of the experiment. A value of -100 means all cells are dead at the end of the experiment.
NCI-60 Human Tumor Cell Lines Screen was performed using the standard one-dose NCI protocol, which is described in more detail at https://dtp.cancer.gov/discovery_development/nci-60/default.htm.
Compounds with GIPRCNT values below 10 were considered active. Activity score was based on GIPRCNT using the following formula: […]
Score is 0 for GIPRCNT values of 100 or above, 50 for GIPRCNT values of 0, and 100 for GIPRCNT values of -100.
Turning to `CC(=O)/C=C/c1ccc(OCc2ccc(C(C)(C)C)cc2)cc1`, the growth is 68.6%.

The assay is the same for the next values; noted with them: 10 µM unless noted.
On to `COc1c(F)cc(-n2c(C(=O)N3CC(F)C3)cc3cccnc32)cc1F`, for which the growth was 74.2%.
For `N#Cc1c(-c2cccc(F)c2)cc(-c2cccnc2)[nH]c1=O`, the growth was 90.2%.
The same measure, in the same setting: under `COc1ccc2c(c1)CCNC21C(=O)Nc2c(Br)cc(Br)cc21` (stereo not given) stands 62.1%; under `BrC1=C(Br)C(Br)(Br)C(Br)=C1Br`, 79.3%.
Regarding `Cc1ccc2c(c1)C(C)Cc1c(ncnc1-n1cnc3cc(C)ccc31)N2C` (stereo not given), the growth was 31%.
`CCCCC1=C(Br)C(=O)c2nc(C)ccc2C1=O`: the growth is 70.8%.
As for `O=C1C(c2c[nH]c3ccccc23)=C(c2coc3cc(Br)ccc23)C(=O)N1O`, the growth is 73.4%.
Regarding `O=C(/C=C/c1ccc(F)cc1)Nc1ncc(Cc2ccc(F)cc2)s1`, the growth is 39%.
As for `COc1cc(CO)cc2cc3ccccc3nc12`, the growth was 81.7%.
Consider `CC/C=C\C/C=C\C[C@H](O)C/C=C1/C(=O)C=C[C@@H]1C/C=C\CCCC(=O)OC`, for which the growth was -83.3% (active).
For the compound `CN(C)CCCn1c2nc(=O)[nH]c(=O)c-2nc2cc(Cl)c(Cl)cc21`, the growth is 80.9%.
As to `CC[C@@H]1NC(=O)[C@H]([C@H](O)[C@H](C)C/C=C/c2ccc(CN3C(=O)C(C)=C(C)C3=O)cc2)N(C)C(=O)[C@H](C(C)C)N(C)C(=O)[C@H](CC(C)C)N(C)C(=O)[C@H](CC(C)C)N(C)C(=O)[C@@H](C)NC(=O)[C@H](C)NC(=O)[C@H](CC(C)C)N(C)C(=O)[C@H](C(C)C)NC(=O)[C@H](CC(C)C)N(C)C(=O)CN(C)C1=O`, the growth was 57.3%.
With `Cc1ccc(C(=O)Nc2nc3c(s2)CN(Cc2ccccc2)CC3)cn1`, the growth was 80.5%.
With `Cc1nn(-c2nc(-c3cc4ccccc4oc3=O)cs2)c(C)c1N=Nc1ccccc1`, the growth was 79.3%.
With `OCc1cc(CN2CCCCC2)c(O)c2ncccc12`, the growth was 17.7%.
For the compound `Cc1ccc(C(=O)N(CCCN)[C@@H](c2nc3cc(Cl)ccc3c(=O)n2Cc2ccccc2)C(C)C)cc1`, the growth was 5.01% (active).
Turning to `Nc1nc(Nc2ccc(F)cc2)nn1C(=O)c1cc(Cl)ccc1Cl`, the growth is 64.7%.
With `CC(=O)c1nn(-c2ccccc2)/c(=N/N=Cc2cn(-c3ccccc3)nc2-c2cc3ccccc3oc2=O)s1`, the growth is 84%.
On to `Nc1ccc(S(=O)(=O)c2ccc(N)cc2)cc1`, for which the growth is 89.8% and 75.5%.
For `CC(Sc1ccccc1)C(=O)O` (stereo not given), the growth was 94.9%.
For `NCCOCCOc1ccccc1`, the growth was 86.8%.
In the case of `CN(C)CC1(C)Cc2ccsc2C1O` (stereo not given), the growth was 94.2% and 87.3%.
On the same count and under the same terms, under `O=C1/C(=C/c2ccc(-c3ccccc3C(F)(F)F)o2)SC(=S)N1CCc1ccc(O)cc1` stands 40.1%; under `O=C(O)C1C2CCC1C(O)C2` (stereo not given), 81.6% and 82%; under `CC/C(=C(/c1ccc(Cl)cc1)c1ccc(OCCN2CCOCC2)cc1)c1ccccc1`, 86.4%.
As for `CN1CCN(c2ccc(Nc3ncc(C(N)=O)c(NCCCNC(=O)C4CCC4)n3)cc2)CC1`, the growth is 40.1%.
With `CCN(c1cc(-c2ccc(CN3CCC(/C=C/S(=O)(=O)c4ccccc4)CC3)cc2)cc(C(=O)NCc2c(C)cc(C)[nH]c2=O)c1C)C1CCOCC1`, the growth was 44.7%.
`Cc1ccc(Cl)cc1N1CCN(C(=O)[C@@H]2C[C@@H]2c2ccc(F)cc2)CC1`: the growth is 70.9%.
On the same count and under the same terms, under `COc1cc2nc3cc([N+](=O)[O-])ccc3c(NCCNCC(C)(C)O)c2cc1OC` stands 27.7%.
Same read-out and setting: under `O=C(Nc1ncc(Cc2cccc(C(F)(F)F)c2)s1)c1ccc2c(c1)OCCO2` stands 47.7%; under `CCOC(=O)c1ccc(Nc2ncnc3c2cnn3-c2cccc(F)c2)cc1`, 72.1%.
For the compound `CCCc1cc(C(N)=S)ccn1`, the growth was 76.4%.
`O=C(CC1(O)C(=O)Nc2ccc(Br)cc21)c1ccc(Cl)cc1` (stereo not given): the growth is 75.9%.
Consider `C/C=C(\C)C(=O)N[C@H]1CC[C@]2(C)C3CC[C@@]4(C)C(CC[C@@H]4C(C)N(C)C)C3CCC2[C@H]1OC(C)=O` (stereo not given in full), for which the growth is -4.52% (active).
Regarding `COc1ccc(-c2ccccc2)cc1-c1c(Nc2cc(Cl)cc(Cl)c2O)c(=O)c1=O`, the growth was 6.3% (active).
Take `Cc1ccc(-c2nc([P+](c3ccccc3)(c3ccccc3)c3ccccc3)c(Nc3ccccc3)o2)cc1`: the growth was -23.5% (active).
Take `O=C1OCC2=C1C(c1cccc(C(F)(F)F)c1)c1cc3c(cc1N2CCO)OCCO3` (stereo not given): the growth is 47.4%.
As to `CC(=NCc1ccccc1)c1ccc(O)cc1O`, the growth is 81.7%.

Still in this assay, the particulars now being: 100 µM.
As to `CC(=O)/C=C/c1ccc(OCc2ccc(C(C)(C)C)cc2)cc1`, the growth is 14.8%.
